Reference: PubChem BioAssay (EPA / NIEHS)
Active and inactive are the calls of the source. The calls were made as follows: active = hit-call score of the fitted dose curve at least 0.9, where 1 is the maximum; inactive = score below 0.9.

What was measured:
[1] = ATG_GRE_CIS: Attagene CIS-FACTORIAL HepG2 Assay for human Glucocorticoid Response Elements (GRE) (AID 2282947); conditions: HepG2 GRE cis-reporter, Attagene multiplex mRNA; actives raise or lower the signal
Procedure, shortened: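 Endogenous transcription factor activity is read through cis-element reporter constructs transiently transfected into HepG2 cells. After 24 h treatment, labelled RT-PCR products are resolved by capillary electrophoresis; DMSO sets baseline for bidirectional curve fitting.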

[2] = ATG_ISRE_CIS: Attagene CIS-FACTORIAL HepG2 Assay for human Interferon Regulatory Factor 1 (IRF1) binding to an Interferon-Stimulated Response Element (ISRE) (AID 2282948); conditions: HepG2 ISRE cis-reporter (Attagene), mRNA transcription readout; actives raise or lower the signal
Procedure, shortened: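 Quantitation relies on labelled RT-PCR fragments separated by capillary electrophoresis. Human HepG2 cells bearing cis-promoter reporter constructs were treated 24 h; DMSO served as baseline for bidirectional fitting.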

[3] = ATG_M_32_CIS: Attagene CIS-FACTORIAL HepG2 Assay for M32 Transcription Factor (Internal Marker) (AID 2282949); conditions: HepG2 Attagene cis-factorial M32 reporter, mRNA; actives raise or lower the signal;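 also: background control marker of the multiplexed CIS panel rather than a real target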
Procedure, shortened: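 Following 24 h chemical exposure of HepG2 cells transiently expressing cis-promoter reporter constructs, reporter transcript levels were determined by RT-PCR with fluorescent labelling and capillary electrophoresis, then fitted bidirectionally against DMSO.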

[4] = ATG_M_06_CIS: Attagene CIS-FACTORIAL HepG2 Assay for M06 Transcription Factor (Internal Marker) (AID 2282950); conditions: HepG2 Attagene CIS-FACTORIAL M06 internal marker reporter; actives raise or lower the signal
Procedure, shortened: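 Steps: transfect HepG2 with multiplexed cis-element reporter constructs; dose chemical 24 h; extract RNA with DNase treatment; reverse-transcribe, PCR-amplify, 6-FAM label, HpaI digest; separate fragments by capillary electrophoresis. Activity fitted both directions versus DMSO.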

[5] = molecular target: Hypoxia-inducible factor 1-alpha (Homo sapiens) (UniProt Q16665); assay: ATG_HIF1a_CIS: Attagene CIS-FACTORIAL HepG2 Assay for human Hypoxia Inducible Factor 1 (HIF1A) (AID 2282951); conditions: HepG2 Attagene cis-factorial HIF1a reporter transcription; actives raise or lower the signal
Chain of Hypoxia-inducible factor 1-alpha (Homo sapiens) (Q16665 whole entry, looked up): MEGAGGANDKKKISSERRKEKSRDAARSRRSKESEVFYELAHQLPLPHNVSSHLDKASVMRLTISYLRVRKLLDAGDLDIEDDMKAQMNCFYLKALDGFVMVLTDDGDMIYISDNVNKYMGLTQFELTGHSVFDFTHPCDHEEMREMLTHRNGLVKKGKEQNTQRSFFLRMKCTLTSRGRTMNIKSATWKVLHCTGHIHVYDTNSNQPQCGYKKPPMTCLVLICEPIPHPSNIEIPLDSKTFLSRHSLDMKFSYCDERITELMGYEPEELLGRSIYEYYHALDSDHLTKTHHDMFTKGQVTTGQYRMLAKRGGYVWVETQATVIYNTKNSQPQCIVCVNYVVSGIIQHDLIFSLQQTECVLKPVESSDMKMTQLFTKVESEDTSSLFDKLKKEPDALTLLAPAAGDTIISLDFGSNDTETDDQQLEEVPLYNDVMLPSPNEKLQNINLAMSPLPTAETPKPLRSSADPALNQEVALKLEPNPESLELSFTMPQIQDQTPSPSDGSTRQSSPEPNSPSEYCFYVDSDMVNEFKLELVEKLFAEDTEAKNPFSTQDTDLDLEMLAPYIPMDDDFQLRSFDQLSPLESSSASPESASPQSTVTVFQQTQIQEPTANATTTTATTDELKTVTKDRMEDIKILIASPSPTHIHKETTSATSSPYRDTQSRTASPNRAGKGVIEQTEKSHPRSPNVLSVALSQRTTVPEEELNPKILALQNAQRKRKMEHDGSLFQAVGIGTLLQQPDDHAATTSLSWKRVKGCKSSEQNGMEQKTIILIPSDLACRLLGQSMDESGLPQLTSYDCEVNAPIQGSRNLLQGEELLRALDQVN
Procedure, shortened: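 Cis-element reporter constructs were transiently transfected into HepG2 cells, which were treated for 24 h; reporter RNA was reverse-transcribed, amplified, labelled and resolved by capillary electrophoresis.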

[6] = molecular target: Hepatocyte nuclear factor 6 (Homo sapiens) (UniProt Q9UBC0); assay: ATG_HNF6_CIS: Attagene CIS-FACTORIAL HepG2 Assay for human Hepatocyte Nuclear Factor 6 (HNF6) (AID 2282952); conditions: HepG2 Attagene cis-factorial HNF6 reporter transcription; actives raise or lower the signal
Chain of Hepatocyte nuclear factor 6 (Homo sapiens) (Q9UBC0 whole entry, looked up): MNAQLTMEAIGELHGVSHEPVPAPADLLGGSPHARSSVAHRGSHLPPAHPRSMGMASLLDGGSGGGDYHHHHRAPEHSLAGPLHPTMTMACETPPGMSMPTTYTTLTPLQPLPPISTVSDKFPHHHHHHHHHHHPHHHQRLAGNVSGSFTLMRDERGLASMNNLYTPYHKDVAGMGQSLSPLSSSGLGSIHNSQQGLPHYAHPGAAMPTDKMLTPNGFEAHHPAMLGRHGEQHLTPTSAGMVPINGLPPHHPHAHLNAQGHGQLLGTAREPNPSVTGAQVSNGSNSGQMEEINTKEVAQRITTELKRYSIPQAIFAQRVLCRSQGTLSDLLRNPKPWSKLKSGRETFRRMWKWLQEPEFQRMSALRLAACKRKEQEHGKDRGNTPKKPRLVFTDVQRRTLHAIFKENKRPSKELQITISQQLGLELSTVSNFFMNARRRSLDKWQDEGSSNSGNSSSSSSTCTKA
Procedure, shortened: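 Multiplexed mRNA reporter assay in transfected HepG2; 24 h dosing; RT-PCR plus capillary electrophoresis fluorescence; DMSO-referenced bidirectional curve fitting.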

[7] = molecular target: Heat shock factor protein 1 (Homo sapiens) (UniProt Q00613); assay: ATG_HSE_CIS: Attagene CIS-FACTORIAL HepG2 Assay for human Heat Shock Transcription Factor 1 (HSE) (AID 2282953); conditions: HepG2 HSE cis-reporter, Attagene RNA transcription; actives raise or lower the signal
Chain of Heat shock factor protein 1 (Homo sapiens) (Q00613 whole entry, looked up, the tested form may be a part): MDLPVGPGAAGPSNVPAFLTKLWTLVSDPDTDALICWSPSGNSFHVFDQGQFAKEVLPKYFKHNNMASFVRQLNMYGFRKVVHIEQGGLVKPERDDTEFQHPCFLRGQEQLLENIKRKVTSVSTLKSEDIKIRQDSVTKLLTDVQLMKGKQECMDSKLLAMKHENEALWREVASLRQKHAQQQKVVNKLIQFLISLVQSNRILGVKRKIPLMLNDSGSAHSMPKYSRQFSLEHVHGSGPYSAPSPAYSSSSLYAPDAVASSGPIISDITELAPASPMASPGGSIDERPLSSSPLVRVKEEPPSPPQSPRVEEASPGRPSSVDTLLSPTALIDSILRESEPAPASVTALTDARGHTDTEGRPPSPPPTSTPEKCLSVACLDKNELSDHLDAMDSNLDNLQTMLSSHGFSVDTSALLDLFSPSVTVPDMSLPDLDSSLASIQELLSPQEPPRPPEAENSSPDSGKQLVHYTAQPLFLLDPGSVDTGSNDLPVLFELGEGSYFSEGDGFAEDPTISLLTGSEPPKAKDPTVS
Procedure, shortened: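 Cells were transfected with cis-element-driven reporter constructs, dosed for 24 h, then total RNA was reverse-transcribed and reporter cDNA amplified, FAM-labelled and digested with HpaI. Fragments were resolved by capillary electrophoresis; gain or loss was fitted against DMSO.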

[8] = ATG_MRE_CIS: Attagene CIS-FACTORIAL HepG2 Assay for human Metal Responsive Element (MRE) (AID 2282954); conditions: HepG2 MRE cis-reporter transcription, Attagene multiplex; actives raise or lower the signal
Procedure, shortened: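 Fluorescent reporter fragments separated by capillary electrophoresis give mRNA induction for the MRE unit after 24 h treatment of transfected HepG2 cells. Endogenous transcription-factor activity is read; DMSO serves as negative control and baseline.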

[9] = ATG_PBREM_CIS: Attagene CIS-FACTORIAL HepG2 Assay for human Phenobarbital-responsive Enhancer Module (PBREM) (AID 2282955); conditions: HepG2 PBREM cis-reporter, Attagene multiplexed transcription; actives raise or lower the signal
Procedure, shortened: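 Multiplexed cis-reporter readout in human hepatoma HepG2 cells; PBREM-regulated transcript quantified after 24 h exposure by fluorescent RT-PCR fragment analysis. Signal changes up or down fitted relative to DMSO.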

[10] = molecular target: Paired box protein Pax-6 (Homo sapiens) (UniProt P26367); assay: ATG_Pax6_CIS: Attagene CIS-FACTORIAL HepG2 Assay for human Paired Box 6 (PAX6) (AID 2282956); conditions: HepG2 CIS-FACTORIAL PAX6 reporter transcription, RNA readout; actives raise or lower the signal
Chain of Paired box protein Pax-6 (Homo sapiens) (P26367 whole entry, looked up): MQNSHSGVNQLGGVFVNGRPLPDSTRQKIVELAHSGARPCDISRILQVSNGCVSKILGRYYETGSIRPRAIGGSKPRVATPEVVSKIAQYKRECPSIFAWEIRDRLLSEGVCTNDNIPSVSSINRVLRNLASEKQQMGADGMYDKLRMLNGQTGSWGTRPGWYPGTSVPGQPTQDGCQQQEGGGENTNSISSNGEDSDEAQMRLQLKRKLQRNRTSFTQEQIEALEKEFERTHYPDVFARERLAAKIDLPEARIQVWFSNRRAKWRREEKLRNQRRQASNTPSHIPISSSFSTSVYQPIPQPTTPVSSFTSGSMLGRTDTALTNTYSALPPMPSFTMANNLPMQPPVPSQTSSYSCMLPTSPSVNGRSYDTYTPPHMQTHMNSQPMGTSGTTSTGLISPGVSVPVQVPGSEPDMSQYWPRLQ
Procedure, shortened: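 After twenty-four hours of chemical exposure, transfected HepG2 cells are harvested for RNA. Cis-promoter reporter transcripts are amplified, fluorescently labelled and sized by capillary electrophoresis, with gain and loss of signal scored against DMSO.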

[11] = ATG_PXRE_CIS: Attagene CIS-FACTORIAL HepG2 Assay for human Pregnane X Receptor Element (PXRE) (AID 2282957); conditions: HepG2 Attagene CIS-FACTORIAL PXRE reporter, mRNA; actives raise or lower the signal
Procedure, shortened: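 Cells: HepG2, transiently transfected reporter units under cis promoter control. Exposure: 24 h. Detection: reporter mRNA via RT-PCR/CE fluorescence; bidirectional fitting, DMSO-referenced.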

[12] = ATG_PPRE_CIS: Attagene CIS-FACTORIAL HepG2 Assay for human Peroxisome Proliferator-activated Response Element (PPRE) (AID 2282958); conditions: HepG2 PPRE cis-element reporter, Attagene transcription factor profiling; actives raise or lower the signal
Procedure, shortened: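 DMSO served as negative control and baseline for bidirectional curve fitting. Signal came from PPRE-regulated reporter mRNA in HepG2 cells, measured 24 h post-dosing by RT-PCR, 6-FAM primer extension and capillary electrophoresis.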

[13] = ATG_RORE_CIS: Attagene CIS-FACTORIAL HepG2 Assay for human RAR-related Orphan Receptor Element (RORE) (AID 2282959); conditions: HepG2 Attagene cis-factorial RORE reporter, mRNA; actives raise or lower the signal
Procedure, shortened: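 Transfect HepG2 with MRTUs; treat 24 h; extract RNA; RT with oligo(dT); PCR with reporter-specific primers; 6-FAM primer extension; HpaI digest 2 h at 37 C; capillary electrophoresis. Fit vs DMSO, bidirectional.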

[14] = ATG_Sox_CIS: Attagene CIS-FACTORIAL HepG2 Assay for human SRY-box transcription factor (SOX) (AID 2282960); conditions: HepG2 Attagene cis-factorial SOX reporter, mRNA; actives raise or lower the signal
Procedure, shortened: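 Fluorescence-labelled cDNA fragments from reporter transcripts, sized by CE, give the signal. Cells: HepG2, transiently transfected with cis-regulated reporter units. Exposure 24 h; DMSO negative control; bidirectional curve fitting.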

[15] = molecular target: Transcription factor Sp1 (Homo sapiens) (UniProt P08047); assay: ATG_Sp1_CIS: Attagene CIS-FACTORIAL HepG2 Assay for human Specificity Protein 1 (Sp1) (AID 2282961); conditions: HepG2 Sp1 cis-reporter transcription, actives raise or lower the signal
Chain of Transcription factor Sp1 (Homo sapiens) (P08047 whole entry, looked up): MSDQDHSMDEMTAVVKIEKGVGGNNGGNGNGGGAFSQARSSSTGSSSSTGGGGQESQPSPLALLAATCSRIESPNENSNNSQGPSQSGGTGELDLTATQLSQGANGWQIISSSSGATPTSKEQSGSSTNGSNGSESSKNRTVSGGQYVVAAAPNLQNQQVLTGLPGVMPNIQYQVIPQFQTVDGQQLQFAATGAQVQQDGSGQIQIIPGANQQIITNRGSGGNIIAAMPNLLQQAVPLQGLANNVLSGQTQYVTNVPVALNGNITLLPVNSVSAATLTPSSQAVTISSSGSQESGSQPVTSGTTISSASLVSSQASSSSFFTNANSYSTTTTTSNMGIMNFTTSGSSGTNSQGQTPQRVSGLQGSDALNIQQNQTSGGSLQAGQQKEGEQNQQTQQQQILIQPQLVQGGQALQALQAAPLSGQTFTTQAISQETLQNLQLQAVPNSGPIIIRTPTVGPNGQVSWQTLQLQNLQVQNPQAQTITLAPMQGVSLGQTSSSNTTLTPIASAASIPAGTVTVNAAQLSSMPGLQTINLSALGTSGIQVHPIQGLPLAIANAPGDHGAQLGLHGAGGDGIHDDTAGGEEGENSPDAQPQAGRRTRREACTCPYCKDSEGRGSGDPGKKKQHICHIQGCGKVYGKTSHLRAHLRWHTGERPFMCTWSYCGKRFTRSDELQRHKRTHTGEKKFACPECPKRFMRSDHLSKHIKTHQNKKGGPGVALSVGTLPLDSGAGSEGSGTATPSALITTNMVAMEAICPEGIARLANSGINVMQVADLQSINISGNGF
Procedure, shortened: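 Chemicals are dosed onto HepG2 cells transfected with multiple cis-promoter reporter constructs, and after 24 h reporter RNA is reverse-transcribed, PCR-amplified and resolved by capillary electrophoresis for fluorescence quantitation; activity is scored up or down against DMSO.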

[16] = ATG_SREBP_CIS: Attagene CIS-FACTORIAL HepG2 Assay for human Sterol Regulatory Element Binding (SREBP) (AID 2282962); conditions: HepG2 Attagene cis-factorial SREBP reporter, mRNA; actives raise or lower the signal
Procedure, shortened: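 Twenty-four hours after chemical dosing of transfected HepG2 cultures, reporter RNA was converted to cDNA, amplified, end-labelled with 6-FAM and resolved by capillary electrophoresis. Responses were fitted relative to DMSO.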

[17] = ATG_TA_CIS: Attagene CIS-FACTORIAL HepG2 Assay for human TA Basal Promoter (AID 2282964); conditions: HepG2 Attagene CIS-factorial TA basal promoter reporter; actives raise or lower the signal
Procedure, shortened: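 Steps: transfect HepG2 with MRTUs; dose 24 h; isolate RNA, DNase-treat, reverse-transcribe; PCR and FAM-label reporter cDNA; digest with HpaI 2h at 37 C; run capillary electrophoresis. Activity fitted both directions against DMSO.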

[18] = ATG_TCF_b_cat_CIS: Attagene CIS-FACTORIAL HepG2 Assay for human T-Cell-Factor with beta-catenin (TCF/b-cat) (AID 2282965); conditions: HepG2 TCF/beta-catenin cis-reporter transcription, actives raise or lower the signal
Procedure, shortened: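 Cells of the HepG2 line carry transiently transfected reporter units whose promoters respond to endogenous factors. Twenty-four hours post-dosing, reporter mRNA induction is measured by fluorescent RT-PCR and capillary electrophoresis, with DMSO as baseline.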

[19] = molecular target: Signal transducer and activator of transcription 3 (Homo sapiens) (UniProt P40763); assay: ATG_STAT3_CIS: Attagene CIS-FACTORIAL HepG2 Assay for human Signal Transducer and Activator of Transcription 3 (STAT3) (AID 2282963); conditions: HepG2, Attagene cis-factorial STAT3 reporter transcription; actives raise or lower the signal
Chain of Signal transducer and activator of transcription 3 (Homo sapiens) (P40763 whole entry, looked up): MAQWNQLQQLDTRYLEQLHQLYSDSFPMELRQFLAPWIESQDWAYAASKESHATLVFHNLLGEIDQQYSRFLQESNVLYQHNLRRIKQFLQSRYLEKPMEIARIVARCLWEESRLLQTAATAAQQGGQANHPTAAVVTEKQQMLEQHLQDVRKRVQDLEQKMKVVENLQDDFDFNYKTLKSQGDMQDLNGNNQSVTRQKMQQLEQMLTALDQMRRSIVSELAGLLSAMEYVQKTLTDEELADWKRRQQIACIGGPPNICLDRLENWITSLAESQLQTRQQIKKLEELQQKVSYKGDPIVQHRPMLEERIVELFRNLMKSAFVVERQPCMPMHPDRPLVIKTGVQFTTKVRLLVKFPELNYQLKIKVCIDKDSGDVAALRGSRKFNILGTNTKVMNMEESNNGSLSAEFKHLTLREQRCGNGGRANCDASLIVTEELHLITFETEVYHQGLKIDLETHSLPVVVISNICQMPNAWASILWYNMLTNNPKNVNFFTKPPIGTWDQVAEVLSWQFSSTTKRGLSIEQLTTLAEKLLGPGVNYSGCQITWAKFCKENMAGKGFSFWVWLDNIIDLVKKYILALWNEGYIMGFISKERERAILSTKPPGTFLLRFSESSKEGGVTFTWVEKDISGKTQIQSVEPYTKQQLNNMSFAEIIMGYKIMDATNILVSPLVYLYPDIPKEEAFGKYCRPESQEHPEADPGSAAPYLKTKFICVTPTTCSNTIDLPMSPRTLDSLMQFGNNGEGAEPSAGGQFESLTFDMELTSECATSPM
Procedure, shortened: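 Values derive from bidirectional fits relative to DMSO of reporter mRNA levels, measured by RT-PCR with capillary electrophoresis, in HepG2 cells carrying transiently transfected cis-regulated reporter units and exposed 24 h.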

Measured: AC50

CC1COc2ccccc2N1C(=O)C(Cl)Cl (configuration not stated)
active: [2] 100 µM | [8] 62.1 µM | [10] 26.7 µM | [11] 26.6 µM
not listed: [19]
inactive: all other assays above

O=[N+]([O-])c1ccc(C=Cc2ccc([N+](=O)[O-])cc2S(=O)(=O)O)c(S(=O)(=O)O)c1
not listed: [12] | [17]
inactive: all other assays above

CO[Si](C)(OC)c1ccccc1
active: [11] 2.95 µM
not listed: [16]
inactive: all other assays above

CCCCCCCCCCCCCCCC(=O)O
active: [11] 25.3 µM
not listed: [12] | [13] | [17] | [19]
inactive: all other assays above

CC(=O)Nc1ccc(CC(=O)O)cc1
not listed: [12] | [13] | [16]
inactive: all other assays above

C=CC(=O)OCC(O)COc1ccccc1 (configuration not stated)
active: [1] 67.3 µM | [2] 27.4 µM | [7] 134 µM | [10] 41.2 µM | [14] 26.3 µM
not listed: [11] | [16]
inactive: all other assays above

CCCCC(CC)COCCC#N (configuration not stated)
active: [11] 27.9 µM
inactive: all other assays above

C=C[Si](OCC)(OCC)OCC
active: [11] 5.48 µM
not listed: [9] | [19]
inactive: all other assays above
